Protection from H2O2 cell death data for 59 molecules are collected here from PubChem BioAssay AID588492 (Sanford-Burnham Center for Chemical Genomics, 2011).

The campaign covered roughly 360,000 compounds. About 2,300 (0.64%) were called active. This is one part of a sample in which actives are shown more often than they occur.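 The calls were made as follows: active = compounds giving at least 50% protection of heart cells from peroxide-induced death in the single-dose screen, raw or plate-pattern-corrected value; inactive = the rest.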

A short description of this test: cardioprotection against H2O2-induced cell death, primary screen, uHTS, H9c2 cells, ATPLite luminescence (AID 588492).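 Also: 0% = DMSO wells with peroxide and 100% = DMSO wells without peroxide.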 Conditions: H9c2 cardiomyocytes, H2O2 injury protection, 2 h, at 20 µM, hits give high values. In general terms: In ATP-based viability assays light output follows the ATP content of the culture.
As to `CN(Cc1ccccc1F)c1cc2c(c3c1ccn3C)C1CCC2O1` (centres undefined), the protection from H2O2 cell death is -4.4% (inactive). In the case of `O=[N+]([O-])c1cc(Cl)cc(/C=N/NC(=S)Nc2cc(S(=O)(=O)N3CCOCC3)ccc2Cl)c1O`, the protection from H2O2 cell death is -20.3% (inactive). As for `CCCCN(CCCC)CCC(O)c1cc2c(Cl)cc(Cl)cc2c2cc(C(F)(F)F)ccc12` (centres undefined), the figure is -33.9% (inactive). On to `COc1cccc(-c2cc(NC(C)=O)c3ncc(-c4cccc(C(C)=O)c4)n3c2)c1`, for which the protection from H2O2 cell death was 24.1% (inactive). On to `CC(C)(C)OC(=O)N1CCN(C(=O)c2[nH]c(C(F)(F)F)nc2-c2ccccc2)CC1`, for which the protection from H2O2 cell death was -1.1% (inactive). `COc1ccc(NC(=O)c2cc3nc(-c4ccccc4)cc(C)n3n2)cc1OC`: the protection from H2O2 cell death is 36.7% (inactive). On to `Cc1nc2c(-c3ccc(F)cc3)c(C)nn2c(C)c1CCC(=O)NCc1ccco1`, for which the protection from H2O2 cell death was 2.6% (inactive). As to `CCOC(=O)C1CCN(S(=O)(=O)c2ccc3c(c2)N(C)C(=O)CC(=O)N3C)CC1`, the protection from H2O2 cell death is -1.6% (inactive).

Turning to `COc1ccc2[nH]c(=O)c(CNc3ccc(C)c(C)c3)cc2c1`, the protection from H2O2 cell death is 57.7% (active).

On to `Cc1ccc(S(=O)(=O)N2CCCCC2)cc1NC(=O)c1cccnc1`, for which the protection from H2O2 cell death was 12% (inactive). For the molecule `[O-][n+]1ccc(OCc2ccccc2)cc1`, the protection from H2O2 cell death is -5.2% (inactive).

As to `CCc1nc2ccc(C(=O)N(C)Cc3ccco3)cn2c1N(C)C(=O)Cc1ccccc1`, the protection from H2O2 cell death is -2.1% (inactive). As for `Cc1nc(C)c(-c2nnc(-c3cccc(S(=O)(=O)N(C)C)c3)o2)cc1C(=O)NN`, the figure is -1.4% (inactive); as for `COc1cccc(-c2nnc(NC(=O)c3ccc(S(=O)(=O)N(CC(C)C)CC(C)C)cc3)o2)c1`, 56.4% (active); as for `Cn1c2c(c(=O)n(C)c1=O)C(c1ccc(O)cc1)Nc1ccccc1O2` (centres undefined), 2.1% (inactive).

On to `CC(C)=CCc1ccc(O)c(=O)cc1C(C)C`, for which the protection from H2O2 cell death is 54.2% (active). On to `CCSc1nc(-c2ccc(OC)cc2)cc(-c2ccc(OC)cc2)c1C#N`, for which the protection from H2O2 cell death was -1% (inactive). `O=Cc1c(N2CCN(c3cccc(Cl)c3)CC2)nc2ccccn2c1=O`: the protection from H2O2 cell death is 42.7% (inactive). As for `COc1cc(/C=N/NC(=O)c2ccccc2)ccc1OS(=O)(=O)c1ccccc1`, the figure is 81.8% (active).

In the case of `CN(C)CCNc1ccc(-c2n[nH]c(=O)c3ccccc23)cc1[N+](=O)[O-]`, the protection from H2O2 cell death is 61.1% (active).

Consider `CCN(CC)CCCNC(=O)c1c(O)c2cc(F)cc3c2n(c1=O)C(C)CC3` (centres undefined), for which the protection from H2O2 cell death was 22.2% (inactive). As to `COc1ccc2oc(C(=O)N(CC(C)C)C3CCS(=O)(=O)C3)c(C)c2c1` (centres undefined), the protection from H2O2 cell death was 2.8% (inactive). With `CCN(CC)CCn1c(/N=C/c2cc(Br)ccc2O)nc2ccccc21`, the protection from H2O2 cell death is 32.2% (inactive).

For the molecule `CC(Nc1ccccc1)c1cccnc1` (centres undefined), the protection from H2O2 cell death was 4.3% (inactive). In the case of `CCCn1c(SCC(=O)c2ccc3c(c2)OCCO3)nnc1C(C)C`, the protection from H2O2 cell death was 2.3% (inactive). As for `CN(C)C(=O)c1cccc(-c2cnc3c(NC=O)cc(-c4ccc(F)cc4)cn23)c1`, the protection from H2O2 cell death is 12.9% (inactive). With `COc1ccc(OC)c(CN2C(=O)CCC2(C)C(=O)NC2CCCCCC2)c1` (centres undefined), the protection from H2O2 cell death is 1.4% (inactive). As for `CCOC(=O)N1CCN(C(c2cccnc2)c2ccc3cccnc3c2O)CC1` (centres undefined), the protection from H2O2 cell death was 69.3% (active). Consider `CC1(C)Cc2c(C#N)c(SCc3nc4ccccc4[nH]3)nc(N3CCOCC3)c2CO1`, for which the protection from H2O2 cell death is 50.1% (active). For the molecule `CCCCNC(=O)C(C)N(CCN(C)C)C(=O)CCCCCN1C(=O)NC(c2ccc(Cl)cc2)C(C(=O)OCc2ccccc2)=C1C` (centres undefined), the protection from H2O2 cell death is -27% (inactive). Take `CC1CCC2(CC1)NC(=O)N(CC(=O)c1cccn1C)C2=O` (centres undefined): the protection from H2O2 cell death was 7.1% (inactive). As for `CCOC(=O)[C@H]1CCC[C@@H](NS(=O)(=O)c2ccc(NC(C)=O)cc2)C1`, the figure is 3.9% (inactive); as for `CCCCn1nc(C(=O)OCC(=O)Nc2sccc2C(N)=O)c2ccccc2c1=O`, 29.8% (inactive); as for `COc1ccc(S(=O)(=O)N2CCCCCC2)cc1NC(=O)Cc1ccc(OC)c(OC)c1`, 4% (inactive). On to `Cc1nn(-c2ccccc2)c(C)c1/C=N/NC(=O)CSc1nc2ccccc2c(=O)n1-c1ccccc1`, for which the protection from H2O2 cell death was 22.5% (inactive).

Turning to `Cn1c2ccc(F)cc2c2nnc(NN)nc21`, the protection from H2O2 cell death is 56.4% (active).

For the molecule `CCOc1ccc(-c2ccc(SCC(=O)N3CCOCC3)nn2)cc1`, the protection from H2O2 cell death is -13.9% (inactive). For `O=C(N/N=C/c1cccc2cccnc12)[C@H]1C[C@@H]1c1ccccc1`, the protection from H2O2 cell death is 84.8% (active). In the case of `Cc1cccc(NC(=O)c2nc[nH]c2C(=O)NCC(=O)OCc2ccccc2)c1`, the protection from H2O2 cell death was 86.4% (active). As for `COc1ccc(N2C(=O)CNC2=S)cc1`, the figure is 5.9% (inactive); as for `CCc1c(C)nc2ncnn2c1N1CCC(C(=O)NCc2ccc3c(c2)OCO3)CC1`, -1.5% (inactive).

As for `S=c1ccc2ccccc2[nH]1`, the protection from H2O2 cell death is 4.8% (inactive). Turning to `O=C(CSc1ncn[nH]1)Nc1nc2c(F)c(F)c(F)cc2s1`, the protection from H2O2 cell death was -1.5% (inactive). As for `Cc1cc(O)ccc1NC1=CC(=O)CC(C)(C)C1`, the protection from H2O2 cell death was -13.4% (inactive). Consider `CCn1c2ccc(F)cc2c2nnc(SCCN3CCOCC3)nc21`, for which the protection from H2O2 cell death is 3.7% (inactive). Regarding `CC1CCCCC1NC(=O)COc1ccc(C#N)cc1` (centres undefined), the protection from H2O2 cell death is 7% (inactive). In the case of `Cc1ccc(OCCNC(=O)CCNS(=O)(=O)c2ccc(Br)cc2)cc1`, the protection from H2O2 cell death is -2.6% (inactive).

In the case of `CCOC(=O)N1CCN(Cc2oc(CO)cc(=O)c2O)CC1`, the protection from H2O2 cell death is 13% (inactive). For `COC(=O)c1ccc(S(=O)(=O)NCc2ccccc2)n1C`, the protection from H2O2 cell death was -1.9% (inactive).

Take `COc1ccc(CC(=O)NCC(=O)N/N=C/c2cc(Br)ccc2OC)cc1`: the protection from H2O2 cell death was 52.8% (active). Consider `Cc1nc2c(OCc3ccc(Cl)cc3)cccn2c1N(C)Cc1cccs1`, for which the protection from H2O2 cell death is -9.7% (inactive).

Take `COc1cccc(Cn2cnc3c([N+](=O)[O-])c(C)c(C)cc32)c1`: the protection from H2O2 cell death was 1.8% (inactive). In the case of `COc1ccccc1N(C)S(=O)(=O)c1ccc(Cl)c(C(=O)Nc2ccncc2)c1`, the protection from H2O2 cell death was -8.6% (inactive). As for `N#CC1(NC(=O)COC(=O)Cc2n[nH]c(=O)c3ccccc23)CCCCC1`, the figure is 30.9% (inactive); as for `CCOn1c(=O)c(=O)n(O)c2ccccc21`, 3.3% (inactive); as for `COc1cccc(C2c3[nH]c4ccccc4c3CCN2Cc2cccc(C)n2)c1` (centres undefined), -1.8% (inactive).

On to `Oc1cc2c(cc1O)CN(C(=S)NCCc1ccc(Cl)cc1)CCC2`, for which the protection from H2O2 cell death was 74.4% (active). With `CC(OC(=O)CNC(=O)c1cccc(F)c1)C(=O)NC1CCCCC1C` (centres undefined), the protection from H2O2 cell death was 2% (inactive).

As for `Cc1cccc(Nc2nnc(SCC(=O)c3c(N)n(C4CC4)c(=O)[nH]c3=O)s2)c1C`, the protection from H2O2 cell death was -2.2% (inactive).
